Only some compounds are listed: those with a hit (about 4% of all), similar ones and a draw of the others.
D1 agonist – activates the human D1 dopamine receptor. HEK293 T-REx D1 cells, calcium flux, agonist mode. P21728. 360,000 tested, 1% active. AID 504660. activation, % at 2 µM
Target sequence (P21728 whole entry, looked up): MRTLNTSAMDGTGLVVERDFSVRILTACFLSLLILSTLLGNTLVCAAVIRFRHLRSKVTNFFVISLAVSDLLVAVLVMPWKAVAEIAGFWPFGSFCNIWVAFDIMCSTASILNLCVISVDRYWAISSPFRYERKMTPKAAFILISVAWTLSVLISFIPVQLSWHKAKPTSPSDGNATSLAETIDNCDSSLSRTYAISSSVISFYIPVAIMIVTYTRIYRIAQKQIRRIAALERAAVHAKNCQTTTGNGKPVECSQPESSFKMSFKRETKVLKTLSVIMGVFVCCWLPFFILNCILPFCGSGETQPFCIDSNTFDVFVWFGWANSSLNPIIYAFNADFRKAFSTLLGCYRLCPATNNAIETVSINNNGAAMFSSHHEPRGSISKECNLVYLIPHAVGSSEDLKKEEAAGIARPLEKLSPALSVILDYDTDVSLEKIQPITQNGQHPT
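Inducible HEK293 T-REx D1 cells, force-coupled to calcium signalling, were plated at 4000 cells/well with tetracycline and held overnight at 30 C. After no-wash calcium dye loading, compound-evoked calcium rise over 180 s flagged agonists.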
TRHR agonist – activates the human TRH receptor; P34981; TRHR cells, calcium flux fluo-8, FDSS agonist mode; activation, % at 2 µM; 360,000 tested, 0.18% active
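In this calcium-flux screen, cells bearing human TRHR are dye-loaded with fluo-8, baselined for 10 cycles, then exposed to library compounds; positive kinetic calcium responses during the agonist phase mark hits, with TRH as control.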
TRHR PAM – TRH receptor (human) allosteric enhancement. 360,000 tested, 0.66% active. P34981. enhancement, % at 2 µM. AID 493056. TRHR cells, fluo-8 calcium fluorescence, EC20 TRH enhancement; in the data active means enhancement above about 30%
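TRHR-expressing cells loaded with fluo-8 calcium dye were read kinetically (ex 480/em 530) during compound addition, then stimulated with an EC20 of TRH (10 nM final). Enhancement of the Gq-mediated intracellular calcium response was scored.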
D1 antagonist – blocks dopamine activation of the human D1 receptor | P21728 | HEK293 TREx D1 cells, calcium flux, dopamine EC80; hits give low values | activity change, negative = inhibition, % at 10 µM | 360,000 tested, 3.2% active; in the data active means activity change below about -30%
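Compound effects on dopamine-evoked calcium signalling were measured in tetracycline-induced HEK293 Trex D1 cells. Dopamine at EC80 followed a 180 s compound pre-read, and fluorescence was tracked kinetically for 180 s more.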
GRP78 ERSR act – ER stress response induction in glioma | U87-MG GRP78 promoter luciferase reporter, 16 h | Potency, µM, actives largely listed as activators | 420,000 tested, 0.02% active | AID 602332; active means well fitted activation curve with a large enough effect; further: series mostly up to about 76 µM; nearly all actives have a fitted effect of over 35% in size
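ERSR induction read as luciferase luminescence (Bright-Glo, 10 min at room temperature) in stably transfected human U87-MG glioma cells exposed to compounds for 16 h, using GRP78 as sensor.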
D1 PAM – human D1 dopamine receptor positive modulation; P21728; HEK293 TREx D1 cells, calcium flux, dopamine EC20 potentiation; potentiation, % at 10 µM; 360,000 tested, 0.036% active; in the data active means potentiation above about 30%
Large screens that a line does not name were inactive; ! = not active in a repeat. Unless noted, no stated cut-off is given here; in the data, active means activation above about 30%; inactive means the rest.

O=C(c1cccc(OC2CCN(Cc3cc(F)cc(F)c3)CC2)c1)N1CCCC1	none
O=C(c1cnccn1)N1CCC2(CC1)CN(C(c1ccccc1)c1ccccc1)C2	none (no result: D1 agonist, TRHR agonist, TRHR PAM, D1 antagonist, D1 PAM)
CCOc1ccc(N2CC(O)(c3ccc(F)cc3)[N+]3=C2CCCC3)cc1 (configuration not stated)	D1 antagonist -44
OC1(c2ccc3c(c2)OCO3)CCN(Cc2ccccn2)CC1	D1 antagonist -40
CN(C)S(=O)(=O)Nc1ccc(NS(=O)(=O)N(C)C)c(S(=O)(=O)c2ccccc2)c1	none
COc1cc(NC(=O)CN(c2cc(C)cc(C)c2)S(=O)(=O)c2c(C)[nH]c(=O)[nH]c2=O)cc(OC)c1	none
CCCCOc1ccc(C(=O)NCCc2cccs2)cc1	D1 antagonist -32 (no result: GRP78 ERSR act)
COc1ccc(NCc2cc3cc4c(cc3n(CC(=O)Nc3ccc(F)cc3F)c2=O)OCO4)cc1	D1 agonist 66, TRHR PAM 35
O=P1(O)C=C(c2ccccc2)OC(c2ccccc2)=C1	none
Cc1ccc(NC(=O)c2ncn(CCCNCCCN(C)C)n2)cc1C	none (no result: D1 agonist, TRHR agonist, TRHR PAM, D1 antagonist, D1 PAM)
O=C(/C=C/c1ccc(OCc2ccccc2)c(OCc2ccccc2)c1)c1cccnc1	none
O=C(O)c1ccccc1C(=O)N1CCN(Cc2ccc3c(c2)OCO3)CC1	none
Cc1ccc2[nH]c3c(NCc4ccccc4)ncnc3c2c1	D1 agonist 39.6, D1 antagonist -50.8
O=C(O)c1ccc(/C=C/c2ccc3cccc(O)c3n2)cc1	none
Cc1ccc(NC(=O)Cn2c(=O)n(CCCCC(=O)NCCc3ccc(Cl)cc3)c(=O)c3ccccc32)cc1	D1 antagonist -46
COc1ccc(C(=O)Nc2cccc(-c3ccc(N4CCOCC4)nn3)c2)cc1	TRHR PAM 37.2
CCOc1ccc(N(CC(=O)N2CCN(c3ccccc3OC)CC2)S(=O)(=O)c2ccc(C)cc2)cc1	none
COc1cc2[nH]c(=O)c(C(=O)NCCCN3CCOCC3)c(O)c2cc1OC	none
C=CCNc1sc(C(=O)c2ccc(C)cc2)c(N)c1C#N	none
CCOc1ccc(N2CC(C(=O)OC)CC2=O)cc1 (configuration not stated)	none
Cc1c2cnn(CC(=O)NC(C)C)c(=O)c2c(C)n1Cc1cccc(Cl)c1	D1 antagonist -55
CC(C)c1ccc(/C=C/C(=O)Nc2nn[nH]n2)cc1	D1 antagonist -31 (no result: GRP78 ERSR act)
CN(C)CCNS(=O)(=O)c1ccc(N2CCN(c3ccc(F)cc3)CC2)c([N+](=O)[O-])c1	D1 agonist 59.0, D1 antagonist -49.4
COc1cc(/C=C/C(=O)OCC(=O)N2CCCc3ccccc32)ccc1OCC#N	none
O=C(NCCCN1CCCC1=O)c1ccc2c(c1)NC(=O)c1ccccc1S2	D1 antagonist -32.1 (no result: D1 PAM)
O=C(CNC(=O)c1ccc(Cl)cc1Cl)OCc1ccccc1	D1 antagonist -32
CCC(C)C(NC(=O)c1ccccc1)C(=O)Nc1ccc(S(=O)(=O)Nc2cc(C)nc(C)n2)cc1 (configuration not stated)	D1 antagonist -58.5
COc1ccc(-c2noc(CCC(=O)Nc3cccc(C)c3)n2)cc1	D1 antagonist -44.6
O=C1CC(c2ccc(Cl)cc2)n2nc(N3C(=O)CCC3=O)nc2N1 (configuration not stated)	none
Cc1ccc(-c2csc(NC(=O)/C=C/c3cccs3)n2)cc1C	D1 antagonist -79
Cc1ccc(C(NC(=O)C2CCN(CCOc3ccc(Cl)cc3)CC2)c2ccccn2)cc1 (configuration not stated)	none (no result: D1 agonist, TRHR agonist, TRHR PAM, D1 antagonist, D1 PAM)
CN(C)S(=O)(=O)N1CCC(Oc2cccc(C(=O)N3CCCCCC3)c2)CC1	none
COc1cc(/C=N/NC(=O)C[n+]2ccccc2)cc(OC)c1OC(C)=O	D1 antagonist -79
O=S(=O)(c1ccc(F)cc1F)N1CCCN(c2ccc(C(F)(F)F)cn2)CC1	none
Cn1nnnc1SCc1cccc(CSc2nnnn2C)n1	none
